According to article PMC6919601, “Identification of Plasmodium dipeptidyl aminopeptidase allosteric inhibitors by high throughput screening” (PLoS ONE, 2019):
The whole screen tested about 110,000 compounds, of which about 230 (0.21%) showed an effect of 50% or more. The full list was thinned out, with strong results kept by preference.

molecular target: DPAP1 (Plasmodium falciparum, UniProt Q8IIJ9); experiment: primary screen, percent inhibition; read by cleavage of a fluorogenic dipeptide substrate; higher = more effect of the substance; set-up: species or system P. falciparum D10 trophozoite lysates; single well
Sequence (Q8IIJ9 whole entry, looked up): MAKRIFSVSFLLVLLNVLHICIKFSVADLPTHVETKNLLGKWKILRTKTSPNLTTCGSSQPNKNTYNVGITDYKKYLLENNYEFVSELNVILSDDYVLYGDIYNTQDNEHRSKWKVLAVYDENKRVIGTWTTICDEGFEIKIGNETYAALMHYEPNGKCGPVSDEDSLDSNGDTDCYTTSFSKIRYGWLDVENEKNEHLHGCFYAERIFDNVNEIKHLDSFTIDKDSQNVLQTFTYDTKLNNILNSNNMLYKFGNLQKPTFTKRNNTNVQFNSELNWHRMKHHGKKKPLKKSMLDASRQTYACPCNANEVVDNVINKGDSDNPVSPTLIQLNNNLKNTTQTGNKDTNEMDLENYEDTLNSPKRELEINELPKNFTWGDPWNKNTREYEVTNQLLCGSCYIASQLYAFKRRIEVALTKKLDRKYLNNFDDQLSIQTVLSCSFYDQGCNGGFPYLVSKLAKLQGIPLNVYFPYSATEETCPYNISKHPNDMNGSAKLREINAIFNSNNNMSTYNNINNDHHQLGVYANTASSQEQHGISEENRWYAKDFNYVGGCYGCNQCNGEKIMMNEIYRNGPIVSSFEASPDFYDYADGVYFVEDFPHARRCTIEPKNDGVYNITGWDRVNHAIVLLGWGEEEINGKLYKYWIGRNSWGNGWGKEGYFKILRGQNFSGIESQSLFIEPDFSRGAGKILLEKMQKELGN
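Note: 30 min substrate incubation versus DMSO and 10 µM JCP410 controls.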

Row | SMILES | % Inhibition @ 10 uM
1 | N#Cc1c(S)nc2c(c1-c1ccncc1)CCCC2 | 30.8%
2 | N#Cc1c(-c2ccccc2)cc(C(F)(F)F)nc1S | 76.9%
3 | Oc1ncnc2sc3c(c12)CCN(Cc1ccccc1)C3 | 6.74%
4 | CCc1nc(SCc2cccnc2)c(C#N)c(C(F)(F)F)c1C | 0.775%
5 | CCOc1ccc(N2C(=O)C3C(C(C)=O)=NN(c4ccccc4Cl)C3C2=O)cc1 (centres unmarked) | -0.0619%
6 | COc1ccccc1/C=C/c1nn2c(C3COc4ccccc4O3)nnc2s1 (centres unmarked) | 50.2%
7 | COCCNC(=O)CCNS(=O)(=O)c1ccc(C)cc1 | -0.256%
8 | CCn1c(C)cc(/C=C2/NC(=O)N(c3ccccc3)C2=O)c1C | -2.19%
9 | OCC(O)Cn1c2ccccc2c2ccccc21 (centres unmarked) | 1.44%
10 | Cc1nc(NC(=O)c2ccccc2Cl)ccc1Br | -2.67%
11 | COCCNC(=O)c1sc2ncn(CC(=O)N3CCC(C)CC3)c(=O)c2c1C | -2.17%
12 | COc1cc(C2CC(=O)N3CN(C)CSC3=C2C#N)cc(OC)c1OC (centres unmarked) | 3.77%
13 | Cc1cc2nc(O)c(O)nc2cc1S(=O)(=O)N1CCN(CCOc2ccc(Cl)cc2)CC1 | 52.3%
14 | Cc1ccsc1C1C(C#N)=C(N)SC(N)=C1C#N | 27.5%
15 | COc1ccc(S(=O)(=O)Nc2cccc(C(C)=O)c2)cc1 | -1.92%
16 | COc1ccc(C2=NN(CCc3ccccn3)C(=O)C2)cc1 | -4.06%
17 | Cc1ccc(C(C)C)c(OCC(O)CN2CC(C)OC(C)C2)c1 (centres unmarked) | -1.15%
18 | CSC1=C(C#N)C2(CCCC2)C(C#N)C(=O)N1 (centres unmarked) | -0.239%
19 | CNC(=O)/C(C#N)=C/c1c(Oc2cc(C)ccc2C(C)C)nc2ccccn2c1=O | 17%
20 | CCc1c(C#N)c(SC)nc(C)c1C(=O)Nc1ccccc1 | 1.43%
21 | Cc1ccc(S(=O)(=O)c2cc3c(=O)n4ccccc4nc3n(C)c2=N)cc1 | 57.9%
22 | N#CC1=C2SCN(CCc3ccccc3)CN2C(=O)CC1c1cccs1 (centres unmarked) | 42.6%
23 | COc1ccc(CNC(=O)c2noc3c2COc2ccc(C)cc2-3)cc1 | -3.17%
24 | CCCC1CCc2c(sc(NC(=O)C3CCCO3)c2C(N)=O)C1 (centres unmarked) | 1.57%
25 | Cc1ccnc(NC(=O)c2ccc(C)c(C)c2)c1 | 2.64%
26 | CCc1c(C)sc(NC(=O)COc2ccc(F)cc2)c1C#N | 0.777%

Row | SMILES | % Inhibition @ 10 uM
27 | N#Cc1ccc(-c2cccnc2)nc1SCc1ccccc1 | 61.4%
28 | Cc1cc(C(F)(F)F)c(C#N)c(SCc2ccccc2)n1 | 2.23%
29 | Cc1cc(S(=O)(=O)N(Cc2ccccc2)Cc2ccccc2Cl)ccc1-n1cnnn1 | 58.7%
30 | OC(COc1ccccc1Cl)CN1CCN(CC(O)COc2ccccc2Cl)CC1 (centres unmarked) | 0.131%
31 | Cc1ccc(-c2noc(CCC(=O)NCc3ccc(F)cc3Cl)n2)cc1 | -0.999%
32 | COc1cccc(/C=C2/SC(=O)N(CC(=O)Nc3ccc(C)cc3)C2=O)c1O | 30.1%
33 | Cn1cc(Br)c(C(=O)Nc2sc3c(c2C(N)=O)CCCCC3)n1 | 51.9%
34 | CC(=O)Nc1ccc(NC(=O)c2cccc(Cl)c2Cl)cc1 | 3.74%
35 | CCCCN(CC)C(=O)c1cc2cc3cc(OC)ccc3nc2s1 | -1.55%
36 | Cc1nnc(NC(=O)CSc2nnc(CNC(=O)COc3ccc(Cl)cc3)o2)s1 | -5.27%
37 | O=C1N=C(N2CCN(C3=NC(=O)/C(=C\c4cccc(O)c4)S3)CC2)S/C1=C\c1cccc(O)c1 | 6%
38 | COc1ccc(C2N=C(NO)c3ccccc3N2)cc1 (centres unmarked) | -0.424%
39 | Cc1ccc(C2CC(=O)N3CN(C4CCCCC4)CSC3=C2C#N)cc1 (centres unmarked) | 25.9%
40 | CN(Cc1ccccc1)Cc1ccc(O)cc1 | -1.78%
41 | CCOc1ccc(C2CC(=O)N3CN(CCc4ccccc4)CSC3=C2C#N)cc1 (centres unmarked) | 71.1%
42 | NC(=O)/C=C/C(=O)Nc1ccccc1 | -3.13%
43 | CCn1c(S)nc2c(=O)oc3ccccc3c21 | 14%
44 | CCc1cc2c(cc3c(=O)n(CC(=O)NCCc4ccc(OC)c(OC)c4)nc(CC)n32)s1 | 3.29%
45 | Cc1cc(C)c2c(n1)sc1c(=O)oc(C)nc12 | -0.13%
46 | CCOc1ccc(C(=O)N(Cc2nc(-c3ccc(Cl)cc3)no2)C(C)C)cc1 | -1.84%
47 | Cc1cccc(NC(=O)COc2ccc(C)cc2C)c1 | -2.32%
48 | O=C1CC(Sc2ccccn2)C(=O)N1c1ccc(Br)cc1 (centres unmarked) | 2.38%
49 | Fc1ccccc1-n1cc(-c2ccccc2)nc1S | 45.3%
50 | CCOC(=O)C1=C(O)/C(=C\c2cc(C)n(-c3ccccc3C(F)(F)F)c2C)N=C1C | 52.7%
51 | Cc1nn(-c2ccccc2)c2sc(C(N)=O)cc12 | 6.83%
52 | COc1ccc(N(C(C)C(=O)Nc2ccc(C(C)C)cc2)S(C)(=O)=O)cc1 (centres unmarked) | -1.57%

Row | SMILES | % Inhibition @ 10 uM
53 | Cc1nnc(NC(=O)CSc2nnc(CNC(=O)c3cccs3)o2)s1 | -3.39%
54 | NCCSc1nnc2c(n1)[nH]c1ccccc12 | 77.5%
55 | O=C1CC(c2ccccc2)NC(=O)N1 (centres unmarked) | -2.86%
56 | N#CC1=C2SCN(Cc3cccnc3)CN2C(=O)CC1c1ccc(F)cc1 (centres unmarked) | 55.3%
57 | O=C(C1CCCC1)N1CCN(C(c2ccccc2)c2ccccc2)CC1 | 0.795%
58 | COc1ccc(C(=O)CCN(C)C)cc1 | 3.82%
59 | Cc1cc(C)n(CC(O)Cn2c3ccccc3c3ccccc32)n1 (centres unmarked) | -10.2%
60 | COc1ccc(NC(=O)C2=C(C)NC(=O)NC2c2ccc(OC)cc2)cc1 (centres unmarked) | 9.5%
61 | O=C(NC1CCCC1)c1ccc(Cl)c([N+](=O)[O-])c1 | -4.91%
62 | N#CC1=C(N)SC(N)=C(C#N)C1c1cccs1 | 40.6%
63 | O=C(NC1CCCCC1)C1CCCN(S(=O)(=O)N2CCCCC2)C1 (centres unmarked) | -4.99%
64 | COc1cc(C)c2c(=O)c(Oc3ccccc3)c(C(F)(F)F)oc2c1 | -5.69%
65 | CCOC(=O)c1sc(C)c2c(O)nc(-c3ccccc3)nc12 | -1.47%
66 | Cc1nsc2ccc3ccccc3c12 | 3.36%
67 | O=c1c2c3c(sc2[nH]c(=S)n1-c1ccccc1)CN(Cc1ccccc1)CC3 | 57.7%
68 | CCCn1c(=N)c(S(=O)(=O)c2ccc(C)cc2)cc2c(=O)n3ccccc3nc21 | 3.99%
69 | CCOc1ccc(C2CC(=O)N3CN(C)CSC3=C2C#N)cc1OC (centres unmarked) | 47.5%
70 | Cc1ccc(O)c(/C=N/c2c(C)nn(C)c2C)c1 | 7.26%
71 | CCOc1ccc(OCC)c(C2C(C#N)=C(N)SC(N)=C2C#N)c1 | 23.2%
72 | COc1ccc(-c2noc(CCC(=O)NCc3ccc(F)cc3Cl)n2)cc1 | 60.3%
73 | CCOC(=O)N1CCN(c2ccc(/C=C(\C#N)c3nc4ccccc4s3)o2)CC1 | 4.67%
74 | N#Cc1c(C(F)(F)F)cc(-c2cccs2)nc1SCC(=O)NC1CC1 | 1.76%
75 | C1=C(c2ccc3c(c2)c2c4n3CCN(Cc3ccccc3)C4CCC2)C2CCN1CC2 (centres unmarked) | 70.5%
76 | Cn1cnc(S(=O)(=O)Nc2nnc(S)s2)c1 | 95.5%
77 | CCCCCCc1cc2cc(-c3csc(N)n3)c(=O)oc2cc1O | 1.12%
78 | S=c1[nH]c(=S)c2c3c(sc2[nH]1)CCC3 | 85.2%

Row | SMILES | % Inhibition @ 10 uM
79 | NC(=O)c1c(NC(=O)COc2ccc(Cl)cc2)sc2c1CCCCCC2 | -4.33%
80 | CC(Oc1ccc(F)cc1)C(=O)Nc1sc2c(c1C(N)=O)CCC2 (centres unmarked) | 2.44%
81 | CN(C)c1ccc(NC(=O)C23CC4CC(C2)CC(n2cnc(Cl)n2)(C4)C3)cc1 | -0.305%
82 | CCOC(=O)c1c(NC(=O)/C=C/C(=O)O)sc2c1CCN(Cc1ccccc1)C2 | -1.92%
83 | C=C(C)Cn1c(=S)[nH]c2sc3c(c2c1=O)CCCC3 | 57.3%
84 | Cc1ccc(-c2nnc(SCC(=O)N3CCC(C)CC3)o2)cc1C | 1.3%
85 | O=C(CCC1CCCCC1)NC1(C(F)(F)F)NC(=O)N(Cc2ccccc2)C1=O (centres unmarked) | -3.33%
86 | CSC1=C(C#N)C(C)C2=C(O)CC(C)(C)CC2=N1 (centres unmarked) | 2.76%
87 | O=C(NCC1CCCO1)c1noc2c1CSc1ccccc1-2 (centres unmarked) | 19.3%
88 | CCc1ccc(C2c3c(oc4ccccc4c3=O)C(=O)N2c2nc(C)c(C(=O)OC)s2)cc1 (centres unmarked) | -1.86%
89 | NS(=O)(=O)c1ccc(NC(=O)c2cccs2)cc1 | 7.24%
90 | N#CC1=C2SCN(Cc3ccco3)CN2C(=O)CC1c1cccc2ccccc12 (centres unmarked) | 45.5%
91 | COc1ccc(-c2nc3scc(CCNC(=O)c4cc(OC)c(OC)c(OC)c4)n3n2)cc1 | 5.49%
92 | CCS(=O)(=O)c1nc(S(=O)(=O)c2ccc(C)cc2)c(NCCc2ccccc2)s1 | -5.89%
93 | Cc1nnc2c(NCc3ccco3)nc3ccc(C(=O)c4ccccc4)cc3n12 | -6.09%
94 | CC(=O)C1=C(C)OC(N)=C(C#N)C1c1cc2c(cc1[N+](=O)[O-])OCO2 (centres unmarked) | -1.29%
95 | NC(=O)c1ccc(-n2nnnc2SCc2ccc(C(=O)O)cc2)cc1 | 3.05%
96 | COc1cccc(-c2[nH]c3c(C#N)cnn3c2NCCC(C)C)c1 | 76.4%
97 | Cc1ccc(C)c(-c2csc(NC(=O)CSc3ccccc3)c2C(N)=O)c1 | 1.02%
98 | Cn1c(C2=CC(C)(C)NC(C)(C)C2)ccc1C1=CC(C)(C)NC(C)(C)C1 | -5.9%
99 | CC(C)CCNC(=O)c1noc2c1COc1ccccc1-2 | 88.5%
100 | CC(Oc1cccc(Cl)c1)C(=O)Nc1sc2c(c1C(N)=O)CCCCC2 (centres unmarked) | 61.2%
101 | CC(C)CC(=O)Nc1ccc(-c2nc3cc(Cl)ccc3o2)cc1 | -1.57%
102 | COc1ccc(CC(=O)Nc2sc3c(c2C(N)=O)CCCCC3)cc1OC | 57%
103 | O=C1c2cccnc2C(=O)N1c1ccccc1-c1ccccc1 | -2.29%
104 | COc1ccc(N2CCN(C(=O)CN(C)S(=O)(=O)c3ccc(C)cc3)CC2)cc1 | -5.35%
